PubChem BioAssay (NCI)
Compounds without any hit were thinned out: in the full panel of roughly 79,000, 15% have a hit. Calls of active or inactive are those of the source. Rule as the data show it: active = growth inhibition above about 70%; inactive = the rest.

Tests used:
[1] = NCI Yeast Anticancer Drug Screen. Data for the rad50 strain (AID 155);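 also: 0% = growth of vehicle-only cultures of the same strain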; conditions: S. cerevisiae rad50 strain growth inhibition; at 50.0 µM; hits give high values
Method in brief: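 Vehicle-treated cultures provide the reference for the growth inhibition reported for compound-exposed, repair-deficient yeast.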

[2] = NCI Yeast Anticancer Drug Screen. Data for the mec2-1 strain (AID 157); conditions: S. cerevisiae mec2-1 strain, at 50.0 µM, hits give high values
Method in brief: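 Each compound was tested on mec2-1 yeast, a strain altered in DNA damage repair or cell cycle control. Growth inhibition is reported relative to vehicle.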

[3] = NCI Yeast Anticancer Drug Screen. Data for the sgs1 mgt1 strain (AID 161);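 also: 0% = growth of cultures given vehicle only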; conditions: S. cerevisiae sgs1 mgt1 strain, at 50.0 µM, hits give high values
Method in brief: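 Read-out: growth inhibition vs vehicle controls. Cells: mutant yeast strain deficient in DNA damage repair.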

[4] = NCI Yeast Anticancer Drug Screen. Data for the cln2 rad14 strain (AID 165);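 also: 0% = growth equal to vehicle treated cultures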; conditions: S. cerevisiae cln2 rad14 strain, at 50.0 µM, hits give high values
Method in brief: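 Test compounds were added to cln2 rad14 yeast cultures; inhibition of growth was then determined by comparison with vehicle treatment.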

[5] = NCI Yeast Anticancer Drug Screen. Data for the bub3 strain (AID 167); conditions: S. cerevisiae bub3 mutant strain, at 50.0 µM, hits give high values
Method in brief: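 Mutant yeast screening strain plus compound; vehicle-treated cultures serve as the 0% inhibition reference.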

[6] = NCI Yeast Anticancer Drug Screen. Data for the mlh1 rad18 strain (AID 175); conditions: S. cerevisiae mlh1 rad18 strain growth inhibition; at 50.0 µM; hits give high values
Method in brief: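 Inhibition values reflect reduced growth of mutant yeast versus vehicle-treated controls following compound exposure; the mutations affect DNA damage repair.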

Measured: growth inhibition

OCC1OC(n2ccc3c2ncn2ncnc32)C(O)C1O (configuration not stated)
inactive: [1] -20.7% | [2] 3.45% | [3] -10.4% | [4] -15.3% | [5] -37.6% | [6] -47.8%

C/C(Cc1ccccc1)=N\O
inactive: [1] 3.75% | [2] 3.1% | [3] -20.6% | [4] 19.8% | [5] -7.95% | [6] 7.25%

CC1(c2ccccc2)CO1 (configuration not stated)
inactive: [1] -2.8% | [2] -21.4% | [3] -7.85% | [4] -11.1% | [5] -14.9% | [6] 4.3%

CC1CC(C)S(=O)(=O)C1 (configuration not stated)
inactive: [1] -35% | [2] -30.9% | [3] -39% | [4] -14.9% | [5] -39.8% | [6] -2%

CCC(C)c1c(N)n(S(=O)(=O)c2ccc(C)cc2)oc1=O (configuration not stated)
inactive: [1] -25.2% | [2] 6.8% | [3] 6.4% | [4] -25% | [5] 16.6% | [6] -3.45%

O=[N+]([O-])c1ccc(-c2nc(N(CCO)CCO)c3ccccc3n2)o1
inactive: [1] 41.8% | [2] 69.8% | [5] 25.1% | [6] 66.8%
active: [3] 88.8% | [4] 72.5%

O=C1Nc2ccccc2/C1=C\c1ccccc1O
inactive: [1] 25.2% | [2] -1.75% | [3] 12.2% | [4] 6.8% | [5] 17.4% | [6] 23.4%

Cc1onc(-c2ccccc2Cl)c1C(=O)Cl
inactive: [1] -41.3% | [2] -41.3% | [3] -13.2% | [4] 4.5% | [5] -31.1% | [6] -29.3%

CC(C)C1CCC(C)C(O)C1 (configuration not stated)
inactive: [1] 26.7% | [2] 6.35% | [3] 8.55% | [4] 8.9% | [5] -0.55% | [6] 12.8%

COC(c1ccc2c(c1)OCO2)C(C)Br (configuration not stated)
inactive: [1] 7.45% | [2] -4.4% | [3] 13.6% | [4] -31.1% | [5] -8.9% | [6] 6.55%

COc1ccc(Br)c2c1C(=O)CC2
inactive: [1] 43.6% | [2] 23.4% | [3] 29.4% | [4] 28.4% | [5] 5.45% | [6] 32.9%

Cn1c2ccccc2c2nnc(NCCCCO)nc21
inactive: [1] 10.4% | [2] 18.3% | [3] 19.1% | [4] 24.8% | [5] 19.6% | [6] 41.2%

CC(C)C(=O)OCCOc1ccc(C(C)(C)C)cc1
inactive: [1] 6.35% | [2] 3.1% | [3] 6.9% | [4] -5.2% | [5] 15% | [6] 13.7%

CN(C)c1ncnc2c1cnn2C
inactive: [1] -9.55% | [2] -0.6% | [3] 9.3% | [4] -13.6% | [5] -0.7% | [6] 2.65%

Cc1cccnc1NC1OC(=O)c2ccccc21 (configuration not stated)
inactive: [1] -22.1% | [2] -4.4% | [3] -16.6% | [4] 2.05% | [5] -9.25% | [6] -9.65%

O=S(=O)(O)c1cccc2cccnc12
inactive: [1] 4.3% | [2] 1.95% | [3] 7% | [4] -14.6% | [5] 10.4% | [6] -0.5%

Cc1ccc(NCN2C(=O)c3ccccc3C2=O)c(C)n1
inactive: [1] 4.7% | [2] -28.4% | [3] 8.05% | [4] 11.3% | [5] 7% | [6] -0.65%

COC(C(=O)C(O)C(C)O)C1Cc2cc3cc(OC4CC(OC5CC(O)C(O)C(C)O5)C(O)C(C)O4)c(C)c(O)c3c(O)c2C(=O)C1OC1CC(OC2CC(O)C(OC3CC(C)(O)C(O)C(C)O3)C(C)O2)C(O)C(C)O1 (configuration not stated)
inactive: [1] -6.6% | [2] -23.4% | [3] -12.5% | [4] 6.95% | [5] -11.2% | [6] 11.8%

Cc1ccccc1NC(=O)Oc1ccc(Cl)cc1C(=O)c1ccccc1
inactive: [1] -0.15% | [2] -27.4% | [3] 18.7% | [4] 24.4% | [5] 21.2% | [6] 11.4%

CC1(C)CCC(C)(C)NC(=S)N1
inactive: [1] 13.3% | [2] -8.35% | [3] 21.2% | [4] 1.9% | [5] 13.5% | [6] 11.1%

Cc1cc(Cc2ccccc2)c(O)c(Cc2ccccc2)c1
inactive: [1] 50.1% | [2] 3.3% | [3] 32% | [4] 38% | [5] 12.3% | [6] 42.7%

C=CCc1cc(OC)c(OC)c(OC)c1
inactive: [1] 7.8% | [2] -4.2% | [3] -16.3% | [5] -9.7% | [6] -4%

CC(=O)N(CCCCCCN(C(C)=O)C(C)=O)C(C)=O
inactive: [1] -14.8% | [2] -9.25% | [3] -0.5% | [5] -9.85% | [6] -6.15%

Nc1ccc2c(c1)Cc1cc(N)c(N)cc1-2
inactive: [1] 10.8% | [2] -7.75% | [3] 10.9% | [5] -3.8% | [6] 5.8%

CCN(C(C)=O)c1ccc([N+](=O)[O-])cc1
inactive: [1] -11.9% | [2] -1.65% | [3] 2% | [5] 3.05% | [6] -13.7%

O=[N+]([O-])c1ccc2[nH]c(=S)n(/C=C(/c3ccc(Cl)cc3Cl)S(=O)(=O)Cc3ccc(Cl)cc3Cl)c2c1
inactive: [1] -5.05% | [2] -13.8% | [3] 16.1% | [5] -3% | [6] -13.1%

CCOC(=O)/C(O)=C(\C=N\C(=S)Nc1ccc(Cl)c(Cl)c1)C(=O)OCC
inactive: [1] 43.6% | [2] 11.2% | [3] 38.5% | [5] 49.5% | [6] 50.6%

Cc1ccc(NC(=O)c2ccccc2Cl)cc1
inactive: [1] 12.4% | [2] -4.35% | [3] -13.3% | [5] -6.3% | [6] 6.05%

S=C(NCc1ccccc1)N1CCC(CCCC2CCN(C(=S)NCc3ccccc3)CC2)CC1
inactive: [1] -9.45% | [2] -32.1% | [3] -3.6% | [5] 2.85% | [6] -7.35%

S=c1nc2[nH]c3ccccc3c2n[nH]1
inactive: [1] 8.45% | [2] -17.9% | [3] -5.65% | [5] -8.95% | [6] 6.45%

CCCCN(C=S)CCCC
inactive: [1] 9.65% | [2] -2% | [3] -5.7% | [5] -2.2% | [6] 10.7%

CC(C)(C)CC1(C)NC(=O)NC1=O (configuration not stated)
inactive: [1] -7.3% | [2] 8.25% | [3] 13.1% | [5] 7.25% | [6] 8.45%

Nc1ncnc(Nc2ccc(C(F)(F)F)cc2)n1
inactive: [1] 44% | [2] 8.35% | [4] 13.2% | [5] 25.6% | [6] 17.9%

Cc1cc(Nc2ccc3c(c2)OCO3)c2cc3c(cc2n1)OCO3
inactive: [1] 10.6% | [2] -9.15% | [3] -14.9% | [6] -42.1%

CCOC(=O)C(COS(C)(=O)=O)(COS(C)(=O)=O)C(=O)OCC
inactive: [1] -24.4% | [2] -22.9% | [3] -21.4% | [5] -2.35% | [6] -6.1%

Cc1ccc(S(=O)(=O)NC(=O)NCCSSCCNC(=O)NS(=O)(=O)c2ccc(C)cc2)cc1
inactive: [1] 10.6% | [2] -7.35% | [3] 12.6% | [4] -1% | [6] 7.95%

CC(=O)Nc1ncc(S(=O)(=O)c2ccc([N+](=O)[O-])cc2)s1
inactive: [1] -28.1% | [2] -57.5% | [3] -17.1% | [5] -41.2% | [6] -32.1%

CC(C)c1ccccc1NC(=O)N1CCC(C(C)C)CC1
inactive: [1] -20.8% | [2] -42.6% | [3] -29.8% | [5] -7% | [6] -12.7%

CC(=O)C1C(=O)C(=O)N(c2ccc(Cl)c(Cl)c2)C1=O (configuration not stated)
inactive: [1] -22.1% | [2] -21% | [3] -2.35% | [5] -9.5% | [6] -24.9%

CS(=O)CC(=N\O)/C(CS(C)=O)=N\O (configuration not stated)
inactive: [1] 9.7% | [2] -4.45% | [3] 4.5% | [6] 9.2%

Oc1cc2ccccc2c(-c2c(O)c(O)cc3ccccc23)c1O
active: [1] 89.5% | [2] 85% | [3] 83.7% | [5] 87% | [6] 91.7%

CCCc1cccc(CCC)c1NC(=O)Nc1cc(Cl)cc(Cl)c1
inactive: [1] 37.5% | [2] 19.9% | [4] 37% | [5] 44% | [6] 23.6%

CC(=O)/C(C)=N\OC(=O)Nc1ccccc1
inactive: [1] 1.2% | [2] -8.2% | [3] -2.65% | [6] -9.95%

CCCC(=O)CC(=O)c1ccccc1
inactive: [1] 7.75% | [2] 10.4% | [3] -3.75% | [5] 5.85% | [6] 4.4%

CN1CCCN(C(c2ccccc2)c2ccc(Cl)cc2)CC1 (configuration not stated)
inactive: [1] 3.9% | [2] -16.9% | [3] 1.95% | [6] 10.5%
